3CLpro inhibitor – SARS-CoV 3CLpro protease inhibition; P0C6X7; 290,000 tested, 0.14% active; recombinant SARS-CoV 3CLpro, quenched FRET peptide cleavage; inhibition, % at 6 µM; in the data active = inhibition above about 12%
RecA splice inh – Mtb RecA intein splicing inhibition; P9WHJ3; cell-free RecA intein splicing, fluorescence; inhibition, % (test concentration not listed); 290,000 tested, 0.75% active; AID 2221; in the data active = inhibition above about 30%
Target sequence (P9WHJ3 whole entry, looked up, canonical isoform): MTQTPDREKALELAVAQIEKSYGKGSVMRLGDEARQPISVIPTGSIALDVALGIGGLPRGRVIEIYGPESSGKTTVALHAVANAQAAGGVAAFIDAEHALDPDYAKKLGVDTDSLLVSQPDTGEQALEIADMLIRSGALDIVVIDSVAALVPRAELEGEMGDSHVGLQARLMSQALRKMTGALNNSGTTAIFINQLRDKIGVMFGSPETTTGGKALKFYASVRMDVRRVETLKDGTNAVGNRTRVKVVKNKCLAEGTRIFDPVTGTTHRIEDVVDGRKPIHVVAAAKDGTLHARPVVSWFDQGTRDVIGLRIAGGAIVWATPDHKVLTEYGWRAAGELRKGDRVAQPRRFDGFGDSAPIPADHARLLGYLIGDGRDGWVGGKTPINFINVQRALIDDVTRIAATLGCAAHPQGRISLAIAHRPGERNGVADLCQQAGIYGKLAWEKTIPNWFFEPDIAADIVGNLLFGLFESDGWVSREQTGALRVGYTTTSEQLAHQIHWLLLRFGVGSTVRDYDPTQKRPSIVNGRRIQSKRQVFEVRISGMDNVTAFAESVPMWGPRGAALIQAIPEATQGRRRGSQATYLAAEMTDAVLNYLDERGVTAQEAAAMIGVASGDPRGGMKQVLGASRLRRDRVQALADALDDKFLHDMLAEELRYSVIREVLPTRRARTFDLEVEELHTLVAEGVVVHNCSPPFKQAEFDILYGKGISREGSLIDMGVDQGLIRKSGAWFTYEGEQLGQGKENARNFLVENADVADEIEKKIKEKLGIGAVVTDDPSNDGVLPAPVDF
VHR inh abs – blocks human VHR1 dual specificity phosphatase | P51452 | recombinant VHR phosphatase, pNPP absorbance | inhibition, % at 13.3 µM | 290,000 tested, 0.52% active; in the data active = inhibition above about 50%
CCHF vOTU inh-1 – blocks the CCHF virus ovarian tumor domain protease; CCHFV vOTU protease, Pep-AMC fluorescence; inhibition, % at 11.5 µM; 370,000 tested, 0.55% active; AID 651958
GFP chromophore – counter-screen GFP chromophore formation inhibition. 2,100 tested, 83% active. cell-free GFP chromophore formation, fluorescence. EC50, µM. shares compounds with RecA splice inh; call rule not given here
CCHF vOTU inh-2 – confirmation of CCHF virus vOTU protease inhibitors. shares compounds with CCHF vOTU inh-1. AID 686976. 1,900 tested, 17% active. Recombinant CCHFV vOTU, Pep-AMC fluorescence. inhibition, % at 11.5 µM
A number is an active result; . = inactive; / = no result given. Rows were chosen to be rich in hits. Some 1.5% of all compounds tested hit in one or more screens of this group. Cut-off read from the data, not from the text of the source, unless noted: active = inhibition above about 30%; inactive = the rest.

SMILES | 3CLpro inhibitor | RecA splice inh | VHR inh abs | CCHF vOTU inh-1 | GFP chromophore | CCHF vOTU inh-2
Cc1ccc(N2C(=O)C(Cl)=C(N3CCOCC3)C2=O)c(C)c1 | . | 60 | . | . | 11 | /
COc1ccc(/C=C/C(=O)Nc2ccccc2C(F)(F)F)cc1 | . | . | . | . | / | /
COc1ccc(Nc2ccc(C(=O)O)cc2[N+](=O)[O-])cc1 | . | . | . | . | / | /
COc1cc(NS(=O)(=O)c2ccc(C)cc2)c2ncccc2c1 | . | . | . | . | / | /
CC(C)(C)c1ccc(OCCC(=O)Nc2ccc(N3CCOCC3)cc2N2CCOCC2)cc1 | / | . | / | . | / | /
COC(=O)c1sccc1NC(=O)Nc1cccc(C(C)=O)c1 | . | . | . | . | / | /
COc1cccc(C(c2c(C)[nH]n(-c3ccccc3)c2=O)c2c(C)[nH]n(-c3ccccc3)c2=O)c1OC | . | 93.7 | . | 56.3 | 1.77 | .
O=C(CCc1ccc(O)c(O)c1)N/N=C/c1ccc2c(c1)OCO2 | . | . | . | . | / | /
Cn1c(=O)c(C(=O)NCc2ccc(Cl)cc2)c(O)c2ccccc21 | . | . | . | . | / | /
CCCCNC(=O)C1(C)CCCCN1C(=O)c1ccc2ccccc2n1 (stereo not given) | / | / | / | . | / | /
NS(=O)(=O)c1ccc(N=Nc2ccc(=O)[nH]c2O)cc1 | . | 72.6 | . | 32.4 | 10 | .
Cc1nnc(N/N=C\c2ccc(-c3ccccc3[N+](=O)[O-])o2)n1N | . | 50.5 | . | 101.2 | 39.3 | .
Cn1cc(CC(=O)Nc2ccc(Nc3cccnc3)cc2)c2ccccc21 | / | / | / | . | / | /
Cc1ccc(S(=O)(=O)NC(CCC(N)=O)C(=O)NCc2ccc3c(c2)OCO3)c(C)c1 (stereo not given) | / | / | / | . | / | /
Cc1ccc(C(=O)OCC(=O)N(C)C2CCS(=O)(=O)C2)cc1S(=O)(=O)N1CCCCC1 (stereo not given) | / | . | / | . | / | /
COc1ccc2ccc3c(c2c1)N=C[C@]1(O3)N(C)c2ccccc2C1(C)C | . | 89.2 | . | 46.5 | 12.2 | .
CCOC(=O)c1c(NC(=O)/C=C/C(=O)O)sc(C)c1-c1ccc(F)cc1 | . | 60 | . | . | 34 | /
O=S(=O)(Nc1ccc(O)c2ccccc12)c1ccc(F)cc1 | / | 94.2 | / | 80.7 | 0.151 | .
O=c1cc(-c2ccc(Cl)c(Cl)c2)[nH][nH]1 | . | 88 | . | . | 6.6 | /
COc1ccc(/C=N\Nc2ccccn2)c(OC)c1 | . | . | . | . | / | /
O=[N+]([O-])c1c(Nc2ccccn2)cc(Cl)c2nonc12 | . | 87.1 | . | 113.0 | 2.11 | 94.5
O=C(O)c1cccc(Nc2cc(Cl)c3nonc3c2[N+](=O)[O-])c1 | . | 88 | . | . | 4.8 | /
CCCCn1c(NS(=O)(=O)c2ccc(C)cc2)c(S(=O)(=O)c2ccccc2)c2nc3ccccc3nc21 | . | 83.4 | . | 89.9 | . | .
CCCc1[nH]nc2c1C(c1ccccc1OC)C(C#N)=C(N)O2 (stereo not given) | . | 61.5 | . | . | 20.3 | /
O=C(Cc1ccc(Cl)cc1)Nc1cccc(S(=O)(=O)N2CCCCC2)c1 | / | / | / | . | / | /
SMILES | 3CLpro inhibitor | RecA splice inh | VHR inh abs | CCHF vOTU inh-1 | GFP chromophore | CCHF vOTU inh-2
CCCCOP(=O)(OCCCC)C1(NS(=O)(=O)c2ccccc2)C=CC(=O)c2ccccc21 (stereo not given) | . | 88 | . | . | 5 | /
CCOc1ccccc1CN1CCNC(=O)C1CC(=O)NC1CCCCCC1 (stereo not given) | . | . | . | . | / | /
COC(=O)[C@]12C[C@H](CC(=O)N3CCCC3)C(=O)N(CCC3=CCCCC3)C1=C[C@H](C(C)(C)C)O[C@@H]2C | / | / | / | . | / | /
COc1cc(NCCCC(C)N)c2ncccc2c1 (stereo not given) | . | 88.4 | / | 65.1 | 10.2 | 108.0
Cc1ccc(CS(=O)(=O)c2ncc(Cl)c(C(=O)Nc3nnc(C(C)C)s3)n2)cc1 | . | 86.0 | . | . | 3.7 | /
COc1cccc(C(=O)C2CCCN(C(=O)c3ccccc3Cl)C2)c1 (stereo not given) | . | . | . | . | / | /
COC(=O)[C@]12CCCCC=C1N(Cc1ccc(Cl)cc1Cl)C(=O)[C@H](CC(=O)N1CCN(C(=O)c3ccco3)CC1)C2 | / | / | / | . | / | /
Cc1ccc(NC2=C(NCCO)C(=O)c3ccccc3C2=O)cc1 | . | 70.7 | . | 114.8 | 19.9 | 42.0
CCc1ccc(N2CC(C)Cn3c2nc2c3c(=O)[nH]c(=O)n2C)cc1 (stereo not given) | . | . | . | . | / | /
COCCCN1C(=O)C(CC(=O)NC2CCCCC2)CC(C(=O)N(C)C)=C1C (stereo not given) | / | / | / | . | / | /
Cc1c(N=C2C=CC(=O)c3ccccc32)c(=O)n(-c2ccccc2)n1C | . | 72.3 | . | 90.4 | 1.81 | .
CCOc1ccc(CNC(=O)CCCn2ccc3cc(S(=O)(=O)N4CCCC4)ccc32)cc1 | . | . | . | . | / | /
O=S1(=O)C=C(N2CCCCC2)c2ccccc21 | . | . | . | . | / | /
O=C(NC1=C(NC2CCS(=O)(=O)C2)C(=O)c2ccccc2C1=O)c1ccccc1 (stereo not given) | . | 84.1 | . | 71.4 | 1.03 | 69.5
CCc1ccc(S(=O)(=O)Nc2ccc(O)c3ccccc23)cc1 | . | 92.0 | / | 62.0 | 0.151 | .
Cc1ccc(S(=O)(=O)/N=C2\C=C(Nc3cccc(C(=O)O)c3)C(=O)c3ccccc32)c(C)c1 | . | 82.3 | . | 113.9 | . | 112.2
Cc1[nH][nH]c(=O)c1C(c1ccc(-c2ccc(F)cc2)o1)c1c(C)[nH][nH]c1=O | . | 96.9 | . | 45.8 | 0.579 | .
COc1cc(Br)c(C(=O)c2nccc3cc(OC)c(OC)cc23)cc1OC | . | 84.4 | . | 111.0 | 0.75 | 90.0
Cc1cccc(-n2ncc3c(N(C)Cc4ccccc4)ncnc32)c1 | / | . | . | . | / | /
Cc1nnc(N/N=C/c2ccccc2O)n1N | . | 75.2 | . | 97.0 | 12.2 | .
COc1cc(C(=O)c2ccccc2)c([N+](=O)[O-])cc1OC | . | . | . | . | / | /
CC(c1ccccc1)N1C(=O)c2cccnc2C1=O (stereo not given) | . | . | . | . | / | /
CCC(CNc1cc(OC)cc2cccnc12)NC1CCCCC1 (stereo not given) | . | 67.2 | 54.1 | 109.8 | 24.6 | 102.3
Cc1nn(CC(=O)N(C)C2CCS(=O)(=O)C2)c(C)c1S(=O)(=O)N(C)C (stereo not given) | / | / | / | . | / | /
C=CCN1C(=O)[C@@H](CC(=O)NCCCOC)[C@]2(C(=O)OC)CCCCC=C12 | / | / | / | . | / | /
SMILES | 3CLpro inhibitor | RecA splice inh | VHR inh abs | CCHF vOTU inh-1 | GFP chromophore | CCHF vOTU inh-2
Cc1oc2c(Cl)c(Cl)c(O)c(CN(C)C)c2c1C(=O)c1ccc(Cl)cc1 | . | . | . | . | / | /
COc1cccc(C(=O)Nc2nc(SCc3ccc(Cl)cc3)n[nH]2)c1 | . | 39.2 | . | . | . | /
O=C(O)c1ccccc1Nc1cc(Cl)c2nonc2c1[N+](=O)[O-] | . | 90 | . | . | 2.6 | /
O=C1C=C(N2CCOCC2)c2ccccc2C1=O | . | 96.8 | . | 102.7 | 0.557 | 93.8
O=C1Cc2ccccc2C(=O)N1Cc1ccccc1 | . | 90.4 | . | 93.0 | 1.87 | 90.6
COCC(=O)N[C@H]1C[C@@H]2O[C@@H](CO)CC[C@@H]2O[C@@H]1CCc1ccc(-c2ccccc2)cc1 | / | / | / | . | / | /

Screening results: PubChem BioAssay, several laboratories
